Inhibition data for 96 compounds are collected here from PubChem BioAssay AID1850 (Southern Research Specialized Biocontainment Screening …, 2009).

In all, about 310,000 compounds went through this assay and about 1,000 (0.32%) were called active. Only a sample is shown. Potency and affinity values are given separately. A number with no mark means an inactive call. How the calls were made is not given here.

As usually defined, the inhibition is the drop in the measured response relative to a control, in per cent.

The nature of the assay: Inhibition of PhoP regulon, Salmonella typhi GFP reporter cells, confirmation, 4 h (AID 1850).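 Further: 0% = induced wells with vehicle and 100% = uninduced wells.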 As to conditions: Salmonella Typhi PhoP-promoter GFP reporter, fluorescence, at 50 µM, hits give high values.
As for `NC(=O)c1nsc(C(=O)N(c2ccc3c(c2)OCO3)C(C(=O)NCC2CCCO2)c2ccc(F)cc2)c1N` (stereo unspecified), the inhibition was 6.99%. In the case of `CSCCC(NS(=O)(=O)c1cc(C(=O)O)ccc1Cl)C(=O)O` (stereo unspecified) it was -1.99%; in that of `C=CCNC(=O)c1oc2ccc(S(=O)(=O)N3CCCCC3)cc2c1C`, 0.5%. Turning to `CCN(CC)CCCNC(=O)C1CCN(c2ncnc3c2sc2cccc(F)c23)CC1`, the inhibition was 3.1%. With `COc1ccc(Nc2nc(NN)nc(Nc3ccc(OC)cc3)n2)cc1` the figure was -3.28%; with `COc1c2n(C)ccc3c-2n(c(=O)c1=O)c1ccccc31`, 17.2%. With `O=S(=O)(NCCSc1ccc(Cl)cc1)c1ccc2c(c1)OCCO2` the figure was -8.59%; with `COc1cc(Cl)ccc1OCc1cc(C(=O)N2CCCCCCC2)no1`, -27.8%. As to `CC1(c2nnc(-c3ccc(F)cc3)o2)CC(c2ccc([N+](=O)[O-])cc2)=NO1` (stereo unspecified), the inhibition was 3.35%.

Consider `COc1cccc(CNCCc2c[nH]c3ccccc23)c1OCc1ccc(F)cc1`, for which the inhibition was -6.02%.

Turning to `COc1cc(CNCCCCO)ccc1OCc1ccccc1F`, the inhibition was -5.61%.

Take `CCNCc1ccc(OCc2ccccc2F)c(OC)c1`: the inhibition is -10.1%. In the case of `Fc1ccc(CNCCc2c[nH]c3ccccc23)cc1` it was 11.8%. For the compound `Cc1cccnc1NC(=O)CCc1nnc2ccc(N3CCC4(CC3)OCCO4)nn12`, the inhibition is 3.16%. For `Oc1ccc2ccccc2c1CNc1ccc(Br)cn1`, the inhibition is -4.93%. Turning to `CC(C)c1nn(-c2cc(C(F)(F)F)ccn2)c(=O)o1`, the inhibition was 1.48%. For `CCOC(=O)c1cccc(NC(=O)c2cc(C)nn2-c2ccccc2)c1`, the inhibition is 8.61%.

Take `Cc1ccc(NC(=O)C[n+]2cc(-c3ccccc3)n3c2CCC3)cc1`: the inhibition is 10%. In the case of `Cc1ccc(NC(=O)C[n+]2cc(-c3ccc(C)cc3)n3c2CCC3)cc1` it was 14.9%; in that of `O=C(C[n+]1cc(-c2ccc(Cl)cc2)n2c1CCC2)Nc1nc(-c2ccc(F)cc2)cs1`, -19%.

`Cc1ccc(NC(=O)C[n+]2cc(-c3ccccc3)n3c2CCC3)c(C)c1`: the inhibition is 19.1%. With `Cc1ccc(-c2c[n+](CC(=O)Nc3ccccc3C)c3n2CCC3)cc1` the figure was 5.92%; with `O=C(C[n+]1cc(-c2ccccc2)n2c1CCC2)Nc1nc(-c2ccccc2)cs1`, -3.98%; with `Cc1cccc(C)c1NC(=O)C[n+]1cc(-c2ccccc2)n2c1CCC2`, -8.77%. In the case of `Cc1ccccc1NC(=O)C[n+]1cc(-c2ccccc2)n2c1CCC2` it was -9.34%; in that of `Cc1ccc(C(=O)CSc2nc(C)cc(C)c2C(N)=O)cc1`, 12.8%; in that of `Cc1ccc(C(=O)N2N=C(c3cccc(NS(C)(=O)=O)c3)CC2c2cccs2)cc1` (stereo unspecified), -10.1%. On to `Cc1ccc(Cl)cc1NC(=O)C(=O)N/N=C/c1ccc2c(c1)OCO2`, for which the inhibition is -4.53%. For `COc1cccc(/C=C/C(=O)NCc2ccc(S(N)(=O)=O)cc2)c1`, the inhibition is -0.15%. As for `CCOC(=O)c1c(NC(=O)Cn2ccsc2=N)sc(C)c1C`, the inhibition is 14.8%.

On to `Cc1ccc(CSc2nnc(-c3ccncc3)n2C)cc1`, for which the inhibition is -10.9%. `O=C(NC1CCCCCC1)c1ccc(Br)o1`: the inhibition was -0.61%.

For the compound `Cc1cc(NC(=O)CCC(=O)N(CC(=O)NC2CCCC2)c2ccc(Cl)c(Cl)c2)no1`, the inhibition is 14.6%. With `Cc1cccc(C(=O)NCC(=O)OCC(=O)NC2CCCCCCC2)c1` the figure was 0.27%.

For `Cc1ccc(-c2c[n+](CC(=O)Nc3nc(-c4ccc(F)cc4)cs3)c3n2CCC3)cc1`, the inhibition is -3.86%. `Cc1ccc(-c2c[n+](CC(=O)Nc3c(C)cccc3C)c3n2CCC3)cc1`: the inhibition is -24.6%.

For the compound `O=C(C[n+]1cc(-c2ccc(F)cc2)n2c1CCC2)Nc1nc(-c2ccc(F)cc2)cs1`, the inhibition is -2.82%.

For `O=C(C[n+]1cc(-c2ccc(F)cc2)n2c1CCC2)Nc1nc(-c2ccccc2)cs1`, the inhibition was 0.35%. With `CCOC(=O)C(C)c1ccc2cc(OC)ccc2c1` (stereo unspecified), the inhibition is -2.05%. In the case of `Cc1cc(C)c2c(c1)/C(=N/NC(=O)c1cc(C)oc1C)CCC2` it was -3.06%.

Consider `CN(C)c1ccnc2sc3c(SCc4ccc(Cl)cc4)ncnc3c12`, for which the inhibition was -7.49%.

As to `CC(C)n1c(SCc2ccc(Cl)cc2)nc2c1c(=O)[nH]c(=O)n2C`, the inhibition is -4.82%. In the case of `CN(C)CCN(C(=O)c1ccc(S(=O)(=O)N2CCCC2)cc1)c1nc2ccc(Br)cc2s1`, the inhibition was 0.55%. `O=C(CC1NCCc2ccccc21)Nc1ccc(Cl)cc1` (stereo unspecified): the inhibition was 8.21%. For the compound `O=C(CC1NCCc2ccccc21)Nc1ccccc1` (stereo unspecified), the inhibition was 7.99%.

Regarding `Cc1cc(NCCO)nc(N2CCOCC2)n1`, the inhibition is 4.73%.

As for `Cc1c(Br)cc(C(=O)O)c(C)c1C`, the inhibition was 7.99%.

With `COc1cc(C(=O)Nc2ccc(C)cc2C(NCC(=O)NN)c2ccccc2)cc(OC)c1OC` (stereo unspecified), the inhibition is -8.05%. Consider `Nn1c(-c2ccccc2)cc(-c2ccccc2)cc1=O`, for which the inhibition was -2.08%. For `O=c1cc(-c2ccccc2)cc(-c2ccccc2)n1CCO`, the inhibition is 6.95%. Regarding `CN(C)c1ccc(/C=[N+](\[O-])C2N(c3ccccc3)C(=S)SC2(C)C)cc1` (stereo unspecified), the inhibition is -5.4%.

On to `COc1cc(C2c3c(oc4ccccc4c3=O)C(=O)N2CCN2CCOCC2)cc(OC)c1OC` (stereo unspecified), for which the inhibition was -13.4%. As for `Clc1ccccc1OCCCn1ccnc1`, the inhibition was -8.4%. Regarding `c1ccc2cc(OCCCn3ccnc3)ccc2c1`, the inhibition was -0.84%. As for `COc1ccc2nc(SCC(=O)Nc3ccccc3C#N)[nH]c2c1`, the inhibition is -8.31%.

Turning to `Cc1ccc(-n2nc3c(=S)[nH]nc(C)c3c2C)cc1`, the inhibition is 2.54%. In the case of `COc1cccc(C(=O)Nc2ccc(C(=O)c3ccncc3)cc2)c1` it was -15.6%; in that of `CCC(C)NC(=O)CSc1nnc(-c2c[nH]c3ccccc23)o1` (stereo unspecified), 7.49%; in that of `Cc1ccc(O)c(Nc2nc(-c3ccccc3)nc3ccccc23)c1`, 8.76%.

For the compound `COc1ccc(Nc2ncnc3ccccc23)cc1`, the inhibition is -1.42%. In the case of `COc1ccc(Nc2nc(-c3ccccc3)nc3ccccc23)cc1` it was 6.48%. With `COc1ccc(OC)c(Nc2c3ccccc3nc3ccccc23)c1` the figure was -13.7%; with `Cc1ccc(O)c(Nc2ncnc3ccccc23)c1`, 3.94%. Regarding `COc1ccccc1Nc1c2c(nc3ccccc13)CCC2`, the inhibition was 0.56%. In the case of `COc1ccc(Nc2cccc3ccccc23)cc1`, the inhibition is -1.63%. As for `COc1cc(Nc2c3ccccc3nc3ccccc23)cc(OC)c1OC`, the inhibition is -7.36%.

Take `COc1ccc(CCC(=O)NCCS(=O)(=O)N2CCN(c3ccc(F)cc3)CC2)cc1`: the inhibition is 3.06%.

On to `O=C(c1ccccc1)N1N=C(C(F)(F)F)CC1(O)c1ccc(F)cc1` (stereo unspecified), for which the inhibition was -5.13%. Regarding `CCOC(=O)c1ccc(S(=O)(=O)N2CCN(C(=O)CSc3nc4ccccc4o3)CC2)cc1`, the inhibition was 1.15%.

For the compound `CC(=O)c1c(C(C)=O)c(C)n(NC(=O)c2ccc(Cl)cc2)c1C`, the inhibition was 2.98%.

In the case of `CN(C)C1=NCC(CSC(=N)N)S1` (stereo unspecified), the inhibition was -1.53%. Regarding `CCOc1ccc(N2CC(C(=O)Nc3ccc4c(c3)OCO4)CC2=O)cc1` (stereo unspecified), the inhibition was 2.26%. With `Cc1ccc(C(=O)Nc2nnc(S(=O)(=O)N3CCC(C)CC3)s2)cc1` the figure was 4.17%.

Turning to `O=C(COC(=O)c1ccc(Cl)c(S(=O)(=O)N2CCCC2)c1)NC1CCCCC1`, the inhibition is 5.96%. With `Cc1c2ccccc2nc2ccccc12` the figure was -14.3%; with `COc1c2ccccc2c(OC)c2ccccc12`, -8.01%. Turning to `CCOc1ccc(Nc2nc3ccccc3c(=O)s2)cc1`, the inhibition was 10.5%. In the case of `CCOc1ccc(Nc2cc(C)c3ccccc3n2)cc1` it was 10.8%; in that of `CCOC(=O)C(Cc1ccccc1)NC(=O)CNC(=O)CNC(=O)OCc1ccccc1` (stereo unspecified), 4.1%. Regarding `CC1CCCCN1C(=O)COC(=O)c1cc([N+](=O)[O-])ccc1N` (stereo unspecified), the inhibition was 0.19%. As for `COCCN(C(=O)COC(=O)CC1CCCCC1)c1c(N)n(Cc2ccccc2)c(=O)[nH]c1=O`, the inhibition is -6.56%. As to `COc1ccc(/C=C(\NC(=O)c2ccco2)C(=O)NCCc2nc3ccccc3[nH]2)cc1`, the inhibition is 4.61%. For the compound `Cc1cc(N(CCCl)CCCl)ccc1/C=N/N=C(\N)c1cnccn1`, the inhibition was 1.24%.

As to `CC(C)(C)c1ccc(C(=O)NCC(=O)OCC(=O)Nc2nc(-c3ccc(F)cc3)cs2)cc1`, the inhibition is 6.97%. Take `Cc1ccc(C)c2[nH]c(=O)c(CN(CC3CCCO3)S(=O)(=O)c3ccc4c(c3)OCCO4)cc12` (stereo unspecified): the inhibition was -7.59%.

Consider `NC(=O)CN1CCN(CCN2C(=O)c3cccc4cccc(c34)C2=O)CC1`, for which the inhibition was 10.1%.

`CCN(CC)CCN1C(=O)c2cccc3cc(N)cc(c23)C1=O`: the inhibition is 6.76%. `CC(C)(C)c1ccc(OCCCN2CCCC2)cc1`: the inhibition was -5.11%.

For `CC1CCN(CCCCOc2ccc(C(C)(C)C)cc2)CC1`, the inhibition is -0.73%. For `Cc1ccc(OCCCCCCN2CCNCC2)cc1`, the inhibition is 11.8%. In the case of `CC(C)(c1ccccc1)c1ccc(OCCN2CCOCC2)cc1` it was -18%; in that of `COCCNCCCOc1ccc(C(C)(C)c2ccccc2)cc1`, 3.55%. As to `COCCCNCCCOc1ccc(C(C)(C)c2ccccc2)cc1`, the inhibition was 0.01%. Consider `Cn1c(SCC(=O)Nc2ccc3c(c2)OCCO3)nnc1-c1ccccn1`, for which the inhibition was -2.36%.

With `COCCNc1c([N+](=O)[O-])c(=O)n(-c2ccccc2)c2ccccc12`, the inhibition is -1%. As to `Cn1c(N)c(N2CCN(c3ccccc3)CC2)c(=O)[nH]c1=O`, the inhibition is -2.5%.
